Results on 38 molecules are retold here after the supplement of paper PMC8699584.

Values joined by “and” are separate entries in the source; they are usually repeats but may differ in a detail not shown here. Equal entries are not always repeated. ± gives the standard deviation of the averaged measurements.

The subject of one experiment is Molm13. As to the kind of experiment: cell viability relative to DMSO control (bortezomib = 0%); higher = less growth inhibition. The conditions noted are these: 10 nM; 72 h. The essentials:
(§1)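 Each plate's values were converted to percentages by linear regression, taking DMSO-treated cells as 100% and positive-control-treated cells as 0%. These plates were 384-well plates of 679 approved and investigational compounds at a single 10 nM dose, onto which acute myeloid leukemia cells were dispensed at 1000 cells per well in 50 µL for 72 h, in duplicate. Cell viability came from CellTiter-Glo luminescence on an EnVision reader.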

Another experiment has as its system Mv4-11. The experiment is described as above. The conditions noted are these: 10 nM; 72 h. The method, boiled down: as §1

In the case of `Cc1cc(O)c2c(c1)C(=O)c1cccc(O)c1C2=O` [Chrysophanic Acid], the results for the cell viability in the experiment with Molm13 and with Mv4-11 were 93.1 ± 1.7% and 108 ± 12%, respectively.

Turning to `c1ccc(-c2[nH]ncc2-c2ccnc3ccccc23)nc1`, the cell viability with Molm13 was 102% and 105%; with Mv4-11, 111% and 113%.

As for `Cc1cc(O)c2c(c1)C(=O)c1cc(O)cc(O)c1C2=O` [Emodin], the cell viability came to 91.2 ± 7.2% in the experiment on Molm13 and 99.1 ± 2.6% with Mv4-11.

On to `COc1ccc2c3n(c(=NC(=O)c4cccnc4)nc2c1OC)CCN3`, for which the cell viability in the experiment with Molm13 turned out to be 88.7 ± 7%; in the experiment with Mv4-11 it was 102 ± 2.9%.

On to `O=C1NC(=O)/C(=C/c2ccc(-c3ccc(F)cc3O)o2)S1`, for which the cell viability in the experiment on Molm13 was found to be 106 ± 2.7%; with Mv4-11 it was 95.5 ± 9.9%.

As to `CN(c1ncccc1CNc1nc(Nc2ccc3c(c2)CC(=O)N3)ncc1C(F)(F)F)S(C)(=O)=O`, the cell viability in the experiment on Molm13 came to 98 ± 2.3%; with Mv4-11, 105 ± 8.8%.

Consider `C=CCn1c(=O)c2cnc(Nc3ccc(N4CCN(C)CC4)cc3)nc2n1-c1cccc(C(C)(C)O)n1`, for which the cell viability with Molm13 stood at 93.6 ± 20%; with Mv4-11, 95.2 ± 2.1%.

Take `O=C(NC[C@H](O)CO)c1ccncc1Nc1ccc(I)cc1F`: the cell viability was 91.6% and 95% in the experiment on Molm13; 103% and 92.3% with Mv4-11.

Take `CS(=O)(=O)c1cccc(CNc2nc(Nc3ccc4c(c3)CCC(=O)N4)ncc2C(F)(F)F)c1`: the cell viability with Molm13 was determined as 98.44 ± 0.67%; in the experiment with Mv4-11, 101 ± 4.3%.

In the case of `C#Cc1cccc(Nc2ncnc3cc(OC)c(OCCCCCCC(=O)NO)cc23)c1`, the cell viability turned out to be 105 ± 10% in the experiment on Molm13 and 120 ± 20% in the experiment on Mv4-11.

For `Cc1ccc(NC(=O)c2cccc(N(C)C)c2)cc1NC(=O)c1ccc(O)cc1`, the cell viability came out at 94.6 ± 6% in the experiment with Molm13 and 103 ± 5.7% in the experiment on Mv4-11.

Take `Cc1cc(NC(=O)c2cccc(NC(=O)/C=C/CN(C)C)c2)ccc1Nc1nccc(-c2cccnc2)n1`: the cell viability in the experiment with Molm13 worked out at 92 ± 6.9%; in the experiment on Mv4-11, 113 ± 5.2%.

Consider `c1ccc2c(-c3cnn4cc(-c5ccc(N6CCNCC6)cc5)cnc34)ccnc2c1`, for which the cell viability in the experiment on Molm13 amounted to 98 ± 20%; in the experiment with Mv4-11, 112 ± 6.1%.

Take `CC(C)(C)[Si](C)(C)Oc1ccc2oc(=O)c3c(c2c1)CCCN3`: the cell viability turned out to be 108 ± 12% in the experiment on Molm13 and 108 ± 14% in the experiment with Mv4-11.

For the molecule `Cn1cnc2c(NCc3ccccc3)nc(NCCO)nc21` [Olomoucine], the cell viability in the experiment with Molm13 was found to be 106 ± 16%; with Mv4-11, 104.2 ± 1%.

For `O=C1NCCSc2c1sc1ccc(O)cc21`, the cell viability was 92.9 ± 24% in the experiment with Molm13 and 103 ± 14% with Mv4-11.

For `CC(C)(C)c1nc(-c2cccc(NS(=O)(=O)c3c(F)cccc3F)c2F)c(-c2ccnc(N)n2)s1`, the cell viability came to 98.4 ± 6.6% in the experiment on Molm13 and 124 ± 2.6% in the experiment on Mv4-11.

On to `O=C1NC(=O)/C(=C/c2cccc(C(F)(F)F)c2)S1`, for which the cell viability in the experiment on Molm13 came to 112 ± 15%; in the experiment on Mv4-11 it was 119 ± 17%.

With `O=C1Nc2cc(Br)ccc2/C1=C1/Nc2ccccc2/C1=N\O`, the cell viability with Molm13 is 109 ± 2.3%; in the experiment with Mv4-11 it was 91.4 ± 8.7%.

Turning to `O=C(NOCC1CC1)c1cc(Br)c(F)c(F)c1Nc1ccc(I)cc1Cl`, the cell viability is 110 ± 11% in the experiment on Molm13 and 113 ± 2.4% in the experiment on Mv4-11.

Turning to `C=C1C[C@@]2(O)O[C@@]3(C[C@H]2C(C)C)[C@@H](C)CC[C@@H]13` [Curcumol], the cell viability in the experiment with Molm13 is 99 ± 9.7%; in the experiment on Mv4-11 it was 97.2 ± 4.6%.

Take `CCCCCCCCCCCCCCCCOP(=O)([O-])OCC[N+](C)(C)C` [Miltefosine]: the cell viability was 76.2 ± 20% in the experiment with Molm13 and 102 ± 7.5% in the experiment with Mv4-11.

In the case of `O=C(Nc1ccc(-c2ccnc(Nc3ccc(N4CCOCC4)cc3)n2)cc1)C1CCCN1` (stereo unspecified), the cell viability in the experiment with Molm13 stood at 107 ± 16%; in the experiment on Mv4-11, 95.7 ± 4.2%.

As for `Cc1ccc(C(=O)Nc2ccc(CN3CCN(C)CC3)c(C(F)(F)F)c2)cc1C#Cc1cnc2[nH]ncc2c1`, the cell viability in the experiment on Molm13 was -13.5 ± 5.7%; in the experiment on Mv4-11 it was -14.8 ± 0.36%.

On to `COc1ccc(-c2oc3c(CC=C(C)C)c(O)cc(O)c3c(=O)c2O)cc1` [Icaritin], for which the cell viability in the experiment with Molm13 was found to be 117 ± 8.4%; in the experiment with Mv4-11, 118 ± 1.5%.

As to `NC(=O)c1ccccc1Nc1ccnc(Nc2cccc(O)c2)n1`, the cell viability was determined as 106 ± 34% in the experiment on Molm13 and 89.2 ± 14% in the experiment with Mv4-11.

As to `O=C1NCCc2[nH]c(-c3ccncc3)cc21`, the cell viability in the experiment with Molm13 was 115 ± 14%; in the experiment with Mv4-11 it was 115 ± 6.7%.

For the molecule `N#Cc1c(-c2ccccc2)cc(-c2cc(Br)ccc2O)[nH]c1=O`, the cell viability in the experiment with Molm13 stood at 125 ± 30%; in the experiment with Mv4-11 it was 114 ± 9.7%.

Take `CS(=O)(=O)N1CCc2c(-c3cnc(N)nc3)nc(N3CCOCC3)nc21`: the values for the cell viability with Molm13 and in the experiment with Mv4-11 were 119.7 ± 0.72% and 126 ± 9.7%, respectively.

Regarding `COCCOc1cnc2ccn([C@H](C)c3nnc4c(F)cc(-c5cnn(C)c5)cn34)c(=O)c2c1`, the cell viability in the experiment with Molm13 turned out to be 104 ± 13%; in the experiment with Mv4-11, 115 ± 1.6%.

`COC(=O)c1ccc2c(c1)NC(=O)/C2=C(\Nc1ccc(N(C)C(=O)CN2CCN(C)CC2)cc1)c1ccccc1` [Nintedanib (BIBF 1120)]: the cell viability in the experiment with Molm13 stood at 83.62 ± 0.69%; with Mv4-11, 113 ± 5.7%.

Turning to `Cc1cnc(-c2cnc(NCCNc3ccc(C#N)cn3)nc2-c2ccc(Cl)cc2Cl)[nH]1`, the cell viability with Molm13 was 104% and 111%; in the experiment with Mv4-11, 105% and 110%.

`NC(=O)Nc1cc(-c2ccc(CN3CCOCC3)cc2)sc1C(N)=O`: the cell viability in the experiment with Molm13 was 108 ± 30%; in the experiment with Mv4-11, 113 ± 6.3%.

Take `Nc1ccc(C(=O)Nc2cccc(-c3nc(N4CCOCC4)c4oc5ncccc5c4n3)c2)cn1`: the cell viability with Molm13 was 104% and 101%; in the experiment on Mv4-11, 106% and 108%.

`NC(=O)c1ccc(-c2nc(-c3ccccn3)c(-c3ccc4c(c3)OCO4)[nH]2)cc1`: the cell viability in the experiment on Molm13 came to 105 ± 16%; in the experiment with Mv4-11, 107 ± 20%.

For the molecule `C#Cc1cccc(Nc2ncnc3cc4c(cc23)OCCOCCOCCO4)c1` [Icotinib], the cell viability in the experiment on Molm13 was 93.2 ± 10%; with Mv4-11, 97.5 ± 5.9%.

On to `CCCCOc1c(C(=O)c2c(F)cc(C)cc2F)c[nH]c2nncc1-2`, for which the cell viability with Molm13 worked out at 112 ± 1.9%; in the experiment on Mv4-11 it was 107 ± 7%.

For `CCCCCCCCCCCCC/C=C/[C@@H](O)[C@H](CO)N(C)C` [N,N-Dimethylsphingosine], the cell viability in the experiment on Molm13 came out at 108 ± 20%; in the experiment with Mv4-11 it was 115 ± 6.7%.

Broadly, the cell viability is a read-out of living cells in per cent, often relative to untreated cells.
